# Laboratory results taken from the supplement of paper PMC10338343.
# ± gives the standard deviation.
# System: MILI (PIWIL2) piRISC loaded with L1MC piRNA (26 nt)
# Assay: pre-steady-state target cleavage rate (min^-1); guide: L1MC piRNA 5'p-UAACUAAAUACUAUGCAAGCUGUAGG; MIWI and MILI are mouse PIWI proteins and EfPiwi is from a freshwater sponge; tags in brackets are library labels; higher = faster piRNA-guided slicing of the target
# Conditions: auxiliary factor: 500 nM mouse GTSF1
# Procedure, shortened: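 For Cleave-'n-Seq, a transcribed, DNA-blocked target RNA library […] met 1 nM active affinity-purified piRISC with one synthetic guide at 33 °C for 0–8 or 0–960 min in HEPES–potassium acetate buffer, with or without 500 nM GTSF1 partner protein. Uncleaved targets were sequenced and normalised to depth and weakly complementary targets, with three trials pooled and k3 capped at 0.0001 min^-1. A burst-and-steady-state fit supplied the pre-steady-state cleavage rate.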
# 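Also: 1 nM active piRISC with 0.1 nM target library at 33 °C single turnover.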
row,Sequence,pre-steady-state target cleavage rate
1,UCCUGGAUGUCGAUGCAUAGUAUUUCGUUA,0.0116 ± 0.0056
2,UCCUGGAUGUCCUUGCAUAGAUAUUAGUUA,0.00447 ± 0.0038
3,UCCUGGAUGUCGAACGUAACUAUAUAGUUA,< 0.0001
4,UCCUGGAUGUCCUUGCAUAGUAAAUAGUAA,0.00932 ± 0.0037
5,UCCUGGAUGAGCUUGCAUAGUAAUAAGUUA,0.202 ± 0.045
6,UCCUCCUACAGCAUGCAUAGUAUUUUCAAA,0.138 ± 0.03
7,UCCUGCUACAGCUUGCUAUGUAUUUAGAAA,0.0133 ± 0.0063
8,UCCUGGAACACCUUGCAUAGUAUUUAGUAA,0.17 ± 0.022
9,UCCUGGAUCAGCUUCGAUAGUAUUUAGUAA,0.158 ± 0.016
10,UCCUGGAACAGCUUGCAAAGAAUUUAGUUA,0.102 ± 0.037
11,UCCUGCUACAGCUUGCAUAGUUAUUACAAA,0.00534 ± 0.0038

# Same assay, conditions: auxiliary factor: none (no GTSF1)
row,Sequence,pre-steady-state target cleavage rate
1,UCCUGGAUGUCGAAGCAUAUAUUUAGUUA,< 0.0001
2,UCCUGGAUGUCGAACCAUUAGUAUUUAGUUA,< 0.0001
3,UCCUGGAUGUCGAACGAUAGUGAUUUAGUUA,< 0.0001
4,UCCUGGAUGUCGAUGAUAGUAUUUAGUUA,< 0.0001
5,UCCUGGAUGUCGAACGUAAGUAAUAAGUUA,< 0.0001
